Sampled rows, rich in hits. Any-hit rate of the full collection: about 9%.
IMPase Li inh: qHTS Assay for Identifying the Cell-Membrane Permeable IMPase Inhibitors: Potentiation with Lithium; CHO-M1 cells, IP1 TR-FRET (IP-One), carbachol + lithium; Potency, µM (series often up to 59.4 µM), for inactives: at the top dose activity, negative = IMPase inhibition, usual class: inhibitors; 210,000 tested, 0.35% active;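 note: IP1 builds up when IMPase is blocked and the TR-FRET signal falls; plate controls were basal vehicle for no effect and high inhibitor control for full effect; nearly all actives have a fitted effect of over 50% in size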
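Concentration–response in CHO-M1 cells, lithium-potentiated; 30 min at 37C. IP1 detected by competitive TR-FRET after 10 min lysis at RT. Hill-fitted AC50.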
ALDH1A1 inh: qHTS Assay for Inhibitors of Aldehyde Dehydrogenase 1 (ALDH1A1); Purified ALDH1A1, NADH fluorescence, propionaldehyde substrate; Potency, µM (highest dose often 75.3 µM), for inactives: at the highest dose activity, negative = inhibition, hits mostly inhibitors; AID 1030, 2008; 220,000 tested, 7.3% active; active = well fitted inhibition curve with a large enough effect, not every such curve was filed as active; inconclusive = small, poorly fitted or top-dose-only effect, or another doubt; inactive = no such curve, though single readings can be large or run the other way;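 note: plate controls were no enzyme wells and a reference inhibitor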
HPGD block: qHTS Assay for Inhibitors of HPGD (15-Hydroxyprostaglandin Dehydrogenase) | 15-hydroxyprostaglandin dehydrogenase [NAD(+)] (Homo sapiens), P15428 | purified HPGD, NADH fluorescence kinetic, PGE2 substrate | Potency, µM, for inactives: at the highest dose activity change, negative = inhibition, usual class: inhibitors | 150,000 tested, 4.3% active | AID 894, 2007; active = well fitted inhibition curve with a large enough effect, not every such curve was filed as active; inconclusive = small, poorly fitted or top-dose-only effect, or another doubt; inactive = no such curve, though single readings can be large or run the other way
Target sequence (P15428 whole entry, looked up): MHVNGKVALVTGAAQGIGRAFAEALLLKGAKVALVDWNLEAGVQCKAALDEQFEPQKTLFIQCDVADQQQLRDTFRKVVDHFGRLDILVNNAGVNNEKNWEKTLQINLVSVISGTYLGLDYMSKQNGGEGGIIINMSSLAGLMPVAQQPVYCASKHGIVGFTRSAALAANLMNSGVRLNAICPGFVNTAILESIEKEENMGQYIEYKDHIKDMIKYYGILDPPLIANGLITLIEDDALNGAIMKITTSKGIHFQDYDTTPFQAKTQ
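NADH formation kinetics: reaction with 30 uM PGE2 and 1 mM NAD+ (final), 20 nM enzyme, Tris-HCl pH 8 with Tween 20, after 15 min compound preincubation at room temperature. Fluorescence change, last versus first of five reads.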
LMNA splice mod: qHTS Assay for Modulators of Lamin A Splicing | HeLa LMNA splicing GFP/RFP minigene ratio, 48 h | Potency, µM (titrated, usually from 46.1 µM), inactives show at the top dose ratio change, negative = inhibition, hits mostly inhibitors | 200,000 tested, 0.01% active | AID 1487, 2009; active = well fitted inhibition curve with a large enough effect in the signal ratio, with a control signal flat, not every such curve was filed as active; inconclusive = small, poorly fitted or top-dose-only effect, or effect the other way, or a change in a side signal; the % refers to the signal ratio
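S3 HeLa stable clones carrying a lamin A-EGFP splicing minigene plus DsRed2 were seeded at 600 cells/well in Opti-MEM with 2% FBS, pin-dosed and incubated 48 h at 37°C. Acumen cytometry (488 nm) gave the GFP/RFP total-intensity ratio.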
KinaseGlo FLuc: Counterscreen for Luciferase (Kinase-Glo TM) Inhibition | AID 1379, 2008 | Potency, µM (titrated, usually from 38.3 µM), inactives show top-dose activity change, negative = inhibition, actives largely listed as inhibitors | Kinase-Glo luciferase, ATP luminescence, 8 min | 200,000 tested, 0.28% active; note: nearly all actives have a fitted effect of over 60% in size
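Recombinant Kinase-Glo luciferase, 10 uM ATP (linear range), luciferin; imidazole pH 7.2 / KCl / MgCl2 / Tween / BSA buffer; 8 min RT; luminescence.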
The depositor's hits bear a star; [ ] = dose if it differs, or a comment. Unless noted, calls come from the whole dose curve; as a rule, active = well fitted curve in the direction sought with a large enough effect; inconclusive = small, poorly fitted or top-dose-only effect, or another doubt; inactive = no such curve, though single readings can be large; an effect the other way counts as inactive or inconclusive. Unless noted, % is set by controls: 0 for no effect and ±100 for the full control effect; potency is the fitted concentration of half-maximal effect.

What do the screens show for `Oc1ccc(CN2CCCc3ccccc32)c2cccnc12`?
IMPase Li inh: 14%[38.3 µM]; ALDH1A1 inh: 10µM*; HPGD block: -9%; LMNA splice mod: inconclusive; KinaseGlo FLuc: -2%

Results for C=C(C)C1CC=C(C)/C(=N/NC(=S)Nc2ccccc2)C1 (stereo not drawn) ?
IMPase Li inh: 2%; ALDH1A1 inh: 35µM*; HPGD block: -15%; LMNA splice mod: inconclusive; KinaseGlo FLuc: 2%

What do the screens show for `CCCC(=O)N(CC(=O)Nc1sc(C)c(C)c1C(N)=O)Cc1ccccc1`?
IMPase Li inh: 6%; ALDH1A1 inh: inconclusive; KinaseGlo FLuc: 0%

What do the screens show for `COCC(=O)O`?
IMPase Li inh: -17%; ALDH1A1 inh: -10%; HPGD block: -2%

Results for CC(C)(C)n1nc2c(c1NC(=O)c1cc3ccccc3o1)CS(=O)(=O)C2 ?
IMPase Li inh: 10%; ALDH1A1 inh: -14%; KinaseGlo FLuc: -1%

What do the screens show for `O=C(CSc1ccc(-c2nc3ccccc3[nH]2)cn1)Nc1ccc2c(c1)OCCO2`?
IMPase Li inh: 8.9µM*; ALDH1A1 inh: inconclusive; HPGD block: inconclusive; LMNA splice mod: -6%; KinaseGlo FLuc: -10%

How did C=C1C(C(=O)Nc2cccc(OC)c2)C1C(=O)Nc1cccc(OC)c1 (stereo not drawn) do in these assays?
IMPase Li inh: 16%; ALDH1A1 inh: -1%; LMNA splice mod: inconclusive; KinaseGlo FLuc: 3%

Results for O=C(Cn1c(=O)ccc2cc(S(=O)(=O)N3CCCC3)ccc21)NCc1ccc(F)cc1 ?
LMNA splice mod: 6%[46 µM]

What do the screens show for `CCN(CC)c1ccc(NC(=O)COC(=O)c2cccs2)cc1`?
IMPase Li inh: 41%[38.3 µM]; ALDH1A1 inh: -10%; HPGD block: -11%; LMNA splice mod: 7%; KinaseGlo FLuc: -9%

How did O=C1Nc2ccccc2C1(O)C/C(=N/O)c1ccccc1 (stereo not drawn) do in these assays?
IMPase Li inh: -1%; ALDH1A1 inh: 14%; KinaseGlo FLuc: 0%

How did CCOc1ccc(C(=O)N2CCCC2)cc1OC do in these assays?
IMPase Li inh: -11%; ALDH1A1 inh: -20%; HPGD block: 28µM*; LMNA splice mod: 3%; KinaseGlo FLuc: 2%

How did Cc1cccc(N2CCN(c3nc4ccccc4n4cnnc34)CC2)c1C do in these assays?
IMPase Li inh: 23%[38.3 µM]; ALDH1A1 inh: 64%; HPGD block: inconclusive; LMNA splice mod: 1%; KinaseGlo FLuc: -1%

How did Cc1ccc(-c2c(C(=O)Nc3ccccc3F)oc(=O)c3ccccc23)cc1 do in these assays?
LMNA splice mod: -20%[46 µM]

How did N#C/C(=C\c1cn(Cc2ccccc2C#N)c2ccccc12)C(=O)NCc1cccs1 do in these assays?
IMPase Li inh: 7%[38.3 µM]; ALDH1A1 inh: 7.9µM*; HPGD block: inconclusive; LMNA splice mod: 8%; KinaseGlo FLuc: -5%

Results for C[C@@H]1OC2C3=C(C(=O)[C@H]4O[C@@H]4[C@H]3O)[C@@H]1[C@H]1[C@H](C)OC=C3[C@H](O)[C@H]4O[C@H]4/C(=N\OCc4ccccc4)[C@@]321 ?
ALDH1A1 inh: -1%[13.5 µM]

What do the screens show for `C/C(=N\NC(=O)c1ccccn1)c1ccc(C(=O)O)s1`?
IMPase Li inh: 7%; ALDH1A1 inh: 10µM*; KinaseGlo FLuc: 14µM*

What do the screens show for `CCCN(CCC)CCCNC(=O)c1nn(-c2cccc(OC)c2)c(=O)c2ccccc12`?
IMPase Li inh: 10%; ALDH1A1 inh: 10%; LMNA splice mod: 9%[46 µM]; KinaseGlo FLuc: 2%
